Sm TGR inh = qHTS Assay for the Inhibitors of Schistosoma Mansoni Peroxiredoxins; Schistosoma mansoni thioredoxin glutathione reductase (TGR), Q962Y6; purified TGR, DTNB reduction, TNB absorbance 405 nm; 360,000 compounds, 3% hits; Potency, µM (doses to about 114 µM), without a hit: at the highest dose activity change, negative = inhibition, most hits filed as inhibitors; AID 485364, 2010; also: nearly all actives have a fitted effect of over 60% in size
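TGR 20 nM + NADPH 100 uM (dispensed conc.), cpd preinc 15 min RT; start with NADPH (500 uM addition) then DTNB (15 mM addition). Kinetic TNB absorbance, 405 nm filter. Four-parameter Hill fit across titration.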
Giardia FBPA inh-1 = qHTS Assay for Inhibitors of Fructose-1,6-bisphosphate Aldolase from Giardia Lamblia. A8B2U2. purified Giardia FBPA. Potency, µM (top dose mostly 59.6 µM), without a hit: at the highest dose activity, negative = inhibition, actives largely listed as inhibitors. 290,000 compounds, 0.71% hits; also: nearly all actives have a fitted effect of over 55% in size
Target sequence (A8B2U2 whole entry, looked up): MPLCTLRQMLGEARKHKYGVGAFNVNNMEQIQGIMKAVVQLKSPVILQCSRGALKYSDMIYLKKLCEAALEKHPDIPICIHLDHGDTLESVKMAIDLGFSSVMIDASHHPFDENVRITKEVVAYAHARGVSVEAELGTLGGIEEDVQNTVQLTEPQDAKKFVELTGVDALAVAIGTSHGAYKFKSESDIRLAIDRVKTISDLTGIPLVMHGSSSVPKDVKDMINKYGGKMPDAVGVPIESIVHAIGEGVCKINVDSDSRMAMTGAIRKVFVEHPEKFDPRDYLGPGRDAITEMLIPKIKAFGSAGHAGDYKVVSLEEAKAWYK
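40 nM FBPA preincubated 10 min at RT with compound (up to 57.5 uM final), then substrate plus GAPDH/TPI/NAD/arsenate coupling and diaphorase/resazurin added. Fluorescence read after 20 min at RT, 525/598 nm.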
AmpC inh detg = qHTS Inhibitors of AmpC Beta-Lactamase (assay with detergent); AmpC hydrolysis of nitrocefin, absorbance 480 nm, 0.01% Triton; 370,000 compounds, 0.041% hits; Potency, µM (titrated, usually from 114 µM), inactives show at the highest dose activity change, negative = inhibition, usual class: inhibitors; AID 485294, 2010; P00811;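 also: 0% = no-compound wells and -100% = no-enzyme wells; nearly all actives have a fitted effect of over 25% in size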
Target sequence (P00811 whole entry, looked up): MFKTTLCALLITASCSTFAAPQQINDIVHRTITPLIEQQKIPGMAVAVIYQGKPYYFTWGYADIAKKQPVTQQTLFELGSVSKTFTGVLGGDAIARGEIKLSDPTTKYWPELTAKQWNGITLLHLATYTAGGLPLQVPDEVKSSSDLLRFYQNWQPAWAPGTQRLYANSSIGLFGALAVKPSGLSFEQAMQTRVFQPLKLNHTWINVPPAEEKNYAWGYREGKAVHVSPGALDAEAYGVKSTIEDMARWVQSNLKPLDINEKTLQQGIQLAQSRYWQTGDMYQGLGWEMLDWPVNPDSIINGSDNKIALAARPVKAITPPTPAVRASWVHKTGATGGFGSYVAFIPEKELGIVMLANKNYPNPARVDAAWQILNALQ
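20 mM phosphate pH 7.0 + 0.01% (detergent screen) or 0.0001% Triton X-100; 5.3 nM AmpC reagent; cpd preinc 15 min RT; nitrocefin (800 uM stock) to start; A480 q20 s × 4 min; Activity was normalised to no-enzyme and no-compound control wells.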
RE007 growth inh = qHTS Assay for Inhibitors of the HIV-1 protein Vpr. S. pombe RE007 Vpr strain, BacTiter-Glo ATP luminescence, 24 h. Potency, µM (highest dose often 92.2 µM), inactives show at the top dose activity change, negative = less growth, actives largely listed as inhibitors. 360,000 compounds, 0.21% hits. AID 651644, 2012; active = well fitted falling curve with a large enough effect; inconclusive = small, poorly fitted or top-dose-only effect; inactive = no such curve, though single readings can be large or run the other way; also: nearly all actives have a fitted effect of over 50% in size
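Fission yeast strain RE007, carrying one chromosomally integrated HIV-1 vpr copy, was seeded at OD 0.01 in PMG+AL medium with 23 nL pinned compound. After 24 h at 30 °C and 99% humidity, viability was read by BacTiter-Glo luminescence.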
AmpC no deterg = qHTS Inhibitors of AmpC Beta-Lactamase (assay without detergent); 330,000 compounds, 0.52% hits; AmpC nitrocefin hydrolysis, absorbance 480 nm, 0.0001% Triton; P00811; AID 485341, 2010; Potency, µM (titrated, usually from 57.1 µM), for the others: at the top dose activity change, negative = inhibition, actives largely listed as inhibitors;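 also: plate controls were no compound for no effect and no enzyme for full effect; nearly all actives have a fitted effect of over 20% in size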
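AmpC (5.3 nM in the dispensed reagent) in 20 mM phosphate pH 7.0 with 0.01% (detergent screen) or 0.0001% Triton X-100 was preincubated with compounds for 15 min at room temperature. Nitrocefin was then added from an 800 uM solution, and hydrolysis was followed at 480 nm.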
Giardia growth = qHTS Assay for Inhibitors of Fructose-1,6-bisphosphate Aldolase from Giardia Lamblia: Giardia lamblia growth inhibition; 1,500 compounds, 5% hits; AID 2785, 2010; Potency, µM (titrated, usually from 57.5 µM), without a hit: at the top dose activity change, negative = inhibition, usual class: inhibitors; shares compounds with Giardia FBPA inh-1; Giardia lamblia trophozoite growth inhibition;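 also: trophozoites exposed to compound for 48 h at 37 °C; nearly all actives have a fitted effect of over 70% in size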
Mammalian tox = qHTS Assay for Inhibitors of Fructose-1,6-bisphosphate Aldolase from Giardia Lamblia: Mammalian cellular toxicity; AID 2786, 2010; mammalian cell viability counter-screen, qHTS; 1,500 compounds, 4% hits; shares compounds with Giardia FBPA inh-1; Potency, µM (top dose mostly 57.5 µM), for inactives: at the top dose viability change, negative = toxicity, hits mostly inhibitors;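 also: Chinese hamster ovary cells used as mammalian cytotoxicity surrogate; viability measured as cellular ATP by luminescence; compound exposure lasted 48 h before reading; nearly all actives have a fitted effect of over 60% in size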
Giardia FBPA inh-2 = qHTS Assay for Inhibitors of Fructose-1,6-bisphosphate Aldolase from Giardia Lamblia: Primary screen confirmation; shares compounds with Giardia FBPA inh-1; Potency, µM (series often up to 57.5 µM), for inactives: at the highest dose activity change, negative = inhibition, actives largely listed as inhibitors; 1,500 compounds, 5% hits; purified Giardia aldolase enzyme activity, qHTS; also: nearly all actives have a fitted effect of over 45% in size
Rabbit FBPA inh = qHTS Assay for Inhibitors of Fructose-1,6-bisphosphate Aldolase from Giardia Lamblia: Rabbit FBPA Selectivity. Rabbit muscle FBPA enzyme inhibition, selectivity counter-screen. Potency, µM (doses to about 57.5 µM), without a hit: at the highest dose activity, negative = inhibition, hits mostly inhibitors. shares compounds with Giardia FBPA inh-1. 1,500 compounds, 4% hits; also: nearly all actives have a fitted effect of over 60% in size
GAPDH coupling = qHTS Assay for Inhibitors of Fructose-1,6-bisphosphate Aldolase from Giardia Lamblia: Coupling assay counterscreen confirmation | shares compounds with Giardia FBPA inh-1 | GAPDH coupling enzyme counterscreen, biochemical, qHTS | Potency, µM (highest dose often 57.5 µM), for the others: at the top dose activity change, negative = inhibition, usual class: inhibitors | 1,500 compounds, 6% hits | AID 2795, 2010; also: nearly all actives have a fitted effect of over 55% in size
Numbers without * were called inactive; ? = inconclusive; . = not tested or not shown; [ ] = another dose, or the depositor's remark. Rows were chosen to be rich in hits. Some 3.4% of all compounds tested hit in one or more screens of this group. Unless noted, calls follow the shape of the dose curve; as a rule, active = well fitted curve in the direction sought with a large enough effect; inconclusive = small, poorly fitted or top-dose-only effect, or another doubt; inactive = no such curve, though single readings can be large; an effect the other way counts as inactive or inconclusive. Unless noted, % is scaled to controls: 0 for no effect and ±100 for the full control effect; potency is read from the fitted curve at half-maximal effect.

SMILES	Sm TGR inh	Giardia FBPA inh-1	AmpC inh detg	RE007 growth inh	AmpC no deterg	Giardia growth	Mammalian tox	Giardia FBPA inh-2	Rabbit FBPA inh	GAPDH coupling
CCN(CC)C(=O)C(=O)Nc1cc(C(F)(F)F)ccc1Cl	-1%	3%	5%	-27%	-10%	.	.	.	.	.
OCC1OC(n2cnc3c(=S)nc[nH]c32)C(O)C1O (centres undefined)	.	4.5µM*	.	.	.	?	6.3µM*	2%	2%	-6%
COc1cc(OC)cc(C(=O)NNC(=S)NC(=O)c2cccnc2)c1	-2%	2µM*	-1%	6%	-5%	16µM*	7%	13%	9%	14%
CCCCOc1c(Br)cc(CNCCCN2CCOCC2)cc1OC	0%	20µM*	-11%	3%	46%	?	-9%	3%	3%	8%
Cc1[nH]c2ccccc2c1/C=N/Nc1nncn1N	.	13µM*	5%	1%	-12%	-12%	-19%	?	?	-27%
O=C(/C=C/c1ccccc1)NCC(=O)N/N=C/c1ccco1	-4%	.	9%	15%	-2%	.	.	.	.	.
O=C(NNC(=O)c1ccccn1)c1cccc([N+](=O)[O-])c1	1%	10µM*	-4%	8%	-9%	?	?	-1%	-6%	-26%
CC(C)NC(=O)c1c(O)c2cccc3c2n(c1=O)CCC3	1%	6%	-10%	-6%	-20%	.	.	.	.	.
Cc1nc(SCC(=O)OCc2ccccc2)c(C#N)c(-c2ccccc2)c1C(=O)Nc1ccccc1	-2%	-4%	0%	-8%	?	.	.	.	.	.
O=c1oc2ccccc2c(O)c1Cc1cc(Cl)c2cccnc2c1O	18%	10µM*	1%	0%	-19%	?	6%	-6%	-18%	-13%
O=C(CN1CCN(c2ccccc2F)CC1)c1ccc(O)c(O)c1	?	?	-2%	-10%	-30%	.	.	.	.	.
Cc1ccc(N2CCN(C(=S)c3ccc(-c4cccc([N+](=O)[O-])c4)o3)CC2)cc1	-1%	16µM*	-15%	10%	-37%	-17%[10.4 µM]	-14%	-1%	-5%	6%
CSc1ccc(-c2sc(Nc3ccccc3)n[n+]2-c2ccccc2)cc1	-2%	25µM*	-18%	-5%	-46%	-28%	-24%	-1%	9%	2%
CSCc1ccc(C(=O)N2CCCC(Nc3ccc(F)cc3)C2)o1 (centres undefined)	-32%	.	13%	-3%	35%	.	.	.	.	.
COc1ccc(NC(=O)Cn2c(-c3ccccc3)cc(C(C)=O)c2C)c(OC)c1	9%	-3%	4%	7%	-5%	.	.	.	.	.
NNC(=S)NCc1ccco1	-1%	18µM*	0%	-10%	-42%	-5%[10.4 µM]	0%	2%	13%	4%
Cc1nc([N+](=O)[O-])cn1CC(=O)c1ccc(Cl)cc1	4%	5%	?	17%	-19%	.	.	.	.	.
CCOc1ccc(-n2c(O)c(N=Nc3c(C)n(C)n(-c4ccccc4)c3=O)c(=O)[nH]c2=O)cc1	9%	16µM*	-4%	0%	-21%	?	7%	2%	-14%	-13%
O=C(N/N=C/c1cc(Br)c(Br)o1)c1cc2ccccc2o1	-27%	-1%	?	-11%	-43%	.	.	.	.	.
COc1ccc(N/C(=C/[N+](=O)[O-])SC)cc1	?	2%	2%	19%	-17%	.	.	.	.	.
CCCCC1(C)NC(=S)N2N1C(=S)NC2(C)CCCC (centres undefined)	-2%	16µM*	0%	4%	-7%	?	21%	10%	2%	13%
COc1cc(/C=c2\s/c(=C(/C#N)C(=O)N3CCCC3)n(-c3ccccc3)c2=O)ccc1O	18%[11.4 µM]	-7%	-5%	-20%	-29%	.	.	.	.	.
NS(=O)(=O)c1ccc(NC(=S)N2CCC(O)CC2)cc1	-1%	16µM*	0%	2%	-6%	?	17%	4%	13%	4%
COc1ccc(CN2CCN(C(=O)c3cccc(OC)c3OC)CC2)cc1OC	1%	20µM*	-7%	-6%	6%	12%	1%	8%	4%	8%
CCCn1c(C(C)NS(=O)(=O)c2ccccc2)n[nH]c1=S (centres undefined)	-13%	10µM*	2%	2%	-16%	73%	12%	-1%	-1%	6%
SMILES	Sm TGR inh	Giardia FBPA inh-1	AmpC inh detg	RE007 growth inh	AmpC no deterg	Giardia growth	Mammalian tox	Giardia FBPA inh-2	Rabbit FBPA inh	GAPDH coupling
NC(=O)CSc1nnc(-c2cnccn2)n1Cc1ccco1	?	3%	0%	23%	0%	.	.	.	.	.
N/C(=N\NC(=O)c1sccc1OCc1ccc(Cl)cc1Cl)c1ccccn1	23%	1%	0%	10%	-24%	.	.	.	.	.
Cc1ccc(/C=C/C(=O)Nc2nnc(C)s2)o1	?	5%	0%	1%	-15%	.	.	.	.	.
Cc1ccc(NCc2cc3cc4c(cc3n(CC(=O)Nc3ccc(F)cc3F)c2=O)OCCO4)cc1	?	.	3%	.	.	.	.	.	.	.
NC(=O)CSc1oc(-c2ccco2)nc1S(=O)(=O)c1ccc(Cl)cc1	20µM*	-1%	2%	9%	-19%	.	.	.	.	.
CCOc1ccc(OCCOCCN2CCCC2)cc1	-12%	28µM*	-4%	2%	-14%	?	9%	9%	20%	0%
O=C(O)Cn1cnc2c(=S)nc[nH]c21	3%	3.5µM*	3%	1%	89%	-4%[38.3 µM]	-4%	-4%	-4%	-8%

High-throughput results (PubChem)
